Common to all, as to format: functional
The target in assay [1] is Solute carrier family 2, facilitated glucose transporter member 1 (Homo sapiens) (UniProt P11166). Nature of the assay: ST_JUDE_LEISH: Cytotoxicity at 2uM final concentration against transgenic Leishmania Mexicana promastigotes LmGLUT1 that are glucose transport deficient and complemented with the human glucose transporter GLUT1. Activity is measured by DNA content using SYBR green in vitro.

Assay [2] deals with Hexose transporter 1 (Plasmodium falciparum) (UniProt O97467). The experiment in a line: ST_JUDE_LEISH: Cytotoxicity at 2uM final concentration against transgenic Leishmania Mexicana promastigotes LmPfHT that are glucose transport deficient and complemented with the Plasmodium falciparum hexose transporter. Activity is measured by DNA content using SYBR green in vitro.
Assay [3] addresses Glucose transporter (Leishmania mexicana) (UniProt O61059). Nature of the assay: ST_JUDE_LEISH: Cytotoxicity at 2uM final concentration against transgenic Leishmania Mexicana promastigotes LmGT2 that are glucose transport deficient and complemented with the L. Mexicana glucose transporter 2. Activity is measured by DNA content using SYBR green in vitro.

The structures appear in SMILES notation.

Sequence of Solute carrier family 2, facilitated glucose transporter member 1 (Homo sapiens) (P11166 whole entry): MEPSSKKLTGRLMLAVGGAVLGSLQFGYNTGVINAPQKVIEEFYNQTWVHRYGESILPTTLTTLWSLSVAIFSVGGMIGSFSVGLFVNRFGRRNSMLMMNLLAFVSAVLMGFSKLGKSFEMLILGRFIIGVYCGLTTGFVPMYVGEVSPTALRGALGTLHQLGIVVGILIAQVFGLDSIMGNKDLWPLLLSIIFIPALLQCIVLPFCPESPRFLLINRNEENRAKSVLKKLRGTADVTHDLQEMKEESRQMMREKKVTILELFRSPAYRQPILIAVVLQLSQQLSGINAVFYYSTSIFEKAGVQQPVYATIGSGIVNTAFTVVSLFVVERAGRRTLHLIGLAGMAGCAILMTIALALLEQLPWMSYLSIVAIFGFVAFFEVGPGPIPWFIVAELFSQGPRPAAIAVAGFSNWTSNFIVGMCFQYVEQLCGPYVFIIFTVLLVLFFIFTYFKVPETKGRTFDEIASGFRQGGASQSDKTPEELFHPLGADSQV

With `Cc1cc(Cl)c(S(=O)(=O)NC(C)(C)C)cc1OCC(=O)NC1CCCCC1`, the inhibition – broadly, the relative decrease from the control value, in per cent – in assay [1] is -0.97%; in assay [2], 0.93%; in assay [3], 0.34%.

`Cc1cccc2nc(-c3ccc(-c4ccc(NC(=O)Nc5ccc(F)c(F)c5F)cc4)cc3)[nH]c12`: the inhibition in assay [1] was found to be 8.48%; in assay [2], 8.02%; in assay [3], 7.14%.

As for `COc1ccc(-c2nc(NC(=O)Cc3cccc(OC)c3)sc2C)cc1`, the inhibition in assay [1] was determined as 0.19%; in assay [2], 0.46%; in assay [3] it was 3.16%.

`COc1cc(CCNc2nc(NCc3cccc4ccccc34)nc(N3CCC(N)CC3)n2)ccc1O`: the inhibition in assay [1] was 5.69%; in assay [2], 4.98%; in assay [3] it was 2.74%.

In the case of `CCN(C)c1cc(C(=O)N[C@@H](Cc2ccccc2)[C@H](O)CNC(C)(C)c2cccc(OC)c2)cc(N2CCCC2=O)c1`, the inhibition in assay [1] came out at 1.69%; in assay [2] it was 0.79%; in assay [3] it was 4.41%.

With `CSc1nccc(-c2ccc3ccnc(N)c3c2)n1`, the figures for the inhibition in assay [1], in assay [2] and in assay [3] were 11.2%, 10.7% and 9.37%, respectively.

Take `OCCC1CCN(Cc2ccc(-c3ccc(-c4nc5ccccc5[nH]4)cc3)cc2)CC1`: the inhibition in assay [1] turned out to be 8.45%; in assay [2] it was 5.85%; in assay [3], 5.76%.

Take `CCCCCCOc1ccc(C(=O)NCCC2CCN(CCCCCNC(=O)C=Cc3ccc(Cl)c(Cl)c3)CC2)cc1`: the inhibition is -0.8% in assay [1], -0.99% in assay [2] and -0.17% in assay [3].

With `CC(=O)Nc1ccc(C(=O)Nc2cccc(-c3cccc(-c4nc5cc(F)ccc5[nH]4)c3)c2)cn1`, the inhibition was found to be 7.97% in assay [1], 10.8% in assay [2] and 3.74% in assay [3].

Consider `CN1CCC(Oc2ccc(CN3CC[C@H](NC(=O)c4ccc(Cl)c(F)c4)C3)c3ccccc23)C1` (some centres undefined), for which the inhibition in assay [1] is 0.38%; in assay [2], 3.36%; in assay [3] it was 2.67%.

For `CC1(C)N=C(N)N=C(N)N1c1ccc(Cl)cc1`, the inhibition in assay [1] stood at 5.04%; in assay [2], 4.91%; in assay [3], 4.69%.

Take `O=C(NC1CCN(Cc2ccc(O)cc2)CC1)c1ccc(Cl)c(Cl)c1`: the inhibition in assay [1] was 4.53%; in assay [2] it was 4.25%; in assay [3], -3.12%.

On to `COc1ccc2c(NN=Cc3cccc(C)n3)ccnc2c1`, for which the inhibition in assay [1] is 4.32%; in assay [2], 5.22%; in assay [3], 5.4%.

With `CCOc1ccc(/C=C/C(=O)Nc2cccc3c2CCN(C)C3)cc1`, the inhibition was 8.24% in assay [1], 7.2% in assay [2] and 6.27% in assay [3].

For the compound `Cc1cc(N)c2cc(NC(=O)c3cccc4ccccc34)ccc2n1`, the inhibition in assay [1] was 0.77%; in assay [2], 1.19%; in assay [3], 0%.

For the compound `COc1cc(NC(=O)CCCCCCCCN2CCN(C)CC2)c2ncccc2c1`, the inhibition in assay [1] was 1.29%; in assay [2], -0.26%; in assay [3], 0.86%.

As for `COc1ccc(-c2nc(NC(=O)CSc3ccccc3)sc2C)cc1`, the inhibition in assay [1] was 9.07%; in assay [2], 4.4%; in assay [3], 6.37%.

Turning to `NCCNC(=O)c1ccc(-c2cnc3[nH]cc(-c4ccc(C(N)=O)cc4)c3c2)cc1`, the figures for the inhibition in assay [1], in assay [2] and in assay [3] were 3.65%, 2.58% and 2.98%, respectively.

With `N=C(N)c1ccc(Nc2nccc(Nc3nc(-c4ccccc4)cs3)n2)cc1`, the inhibition in assay [1] is 0.38%; in assay [2] it was 0.47%; in assay [3] it was -0.9%.

For the compound `NCc1ccc(CNCc2cccc(-c3ccc(-c4nc5cc(C(F)(F)F)ccc5[nH]4)cc3)c2)cc1`, the values for the inhibition in assay [1], in assay [2] and in assay [3] were 2.92%, 1.34% and 0.8%, respectively.

Take `O=C(Nc1ccc(-c2cccc(-c3nc4cc(F)ccc4[nH]3)c2)cc1)c1ccncc1`: the inhibition in assay [1] stood at 13.9%; in assay [2], 14.2%; in assay [3], 12.9%.

For `CCN1CCN(c2cc(C)c3cc(NC(=O)C=Cc4cccc(OC)c4OC)ccc3n2)CC1`, the inhibition was found to be 5.91% in assay [1], 11.3% in assay [2] and 1.27% in assay [3].

On to `N=C(N)c1ccc(C=Cc2ccc(C(=N)N)cc2O)cc1`, for which the inhibition in assay [1] was -0.26%; in assay [2] it was -0.04%; in assay [3] it was -0.9%.

As for `COc1ccc(CNC2Cc3ccccc3C2)cc1-c1ccc(OC)c(S(=O)(=O)NCCN2CCCC2)c1`, the values for the inhibition in assay [1], in assay [2] and in assay [3] were 1.59%, 1.67% and -1.29%, respectively.

In the case of `O=C(NCC1CCN(Cc2cccc(C(F)(F)F)c2)C1)c1cc(-c2cccc(Cl)c2)cs1` (centres undefined), the results for the inhibition in assay [1], in assay [2] and in assay [3] were 1.83%, 1.37% and -3.57%, respectively.

As for `COc1ccc(C2CC(=O)C3=C(C2)NC(C)=C(C(=O)OC(C)C)C3c2c(F)cccc2Cl)cc1OC` (centres undefined), the inhibition in assay [1] came out at 2.24%; in assay [2], 0.57%; in assay [3], 0.75%.

Consider `CC(O)c1cccc(-c2ccc(Nc3ccnc4cc(-c5nccs5)ccc34)cc2)c1` (centres undefined), for which the inhibition came out at 4.55% in assay [1], 4.09% in assay [2] and 4.15% in assay [3].

Regarding `CCOc1cc(C(=O)NC2CC(C)(C)NC(C)(C)C2)ccc1-c1cc2cc(Cl)c(Cl)cc2[nH]1`, the inhibition is -1.95% in assay [1], -1.26% in assay [2] and -0.02% in assay [3].

In the case of `Cc1cc(-c2cccc(CNCc3ccccc3)c2)ccc1S(=O)(=O)NCCN1CCCC1`, the results for the inhibition in assay [1], in assay [2] and in assay [3] were 6.02%, 8.53% and 5.69%, respectively.

Take `CC(C)(C)NCc1cc(Nc2ccnc3cc(Cl)ccc23)ccc1F`: the inhibition worked out at 7.77% in assay [1], 8.36% in assay [2] and 9.71% in assay [3].

Turning to `CC(C)CCN(Cc1cncn1Cc1cccc(C(F)(F)F)c1)C(=O)c1ccccc1C#N`, the results for the inhibition in assay [1], in assay [2] and in assay [3] were -3.54%, -0.35% and 0.86%, respectively.

Turning to `Nc1ncc(-c2ccccc2)cc1-c1cccc2ncccc12`, the inhibition turned out to be 7.53% in assay [1], 9.12% in assay [2] and 6.36% in assay [3].

Regarding `Cc1cc(CNCC2CCC(CNCCCc3ccccc3)CC2)ccc1O` (centres undefined), the figures for the inhibition in assay [1], in assay [2] and in assay [3] were 9.97%, 8.79% and 7.65%, respectively.

For the compound `N=C1NC(c2ccccc2)(c2ccccc2)C(=O)N1C1CCCCC1`, the inhibition in assay [1] worked out at 3.46%; in assay [2] it was 3.28%; in assay [3] it was 1.18%.

As to `COc1ccc(NC(=O)C2c3ccccc3C(=O)N(C3CCCC3)C2c2cccs2)cc1OC` (centres undefined), the values for the inhibition in assay [1], in assay [2] and in assay [3] were 2.85%, 5.65% and 0.45%, respectively.

On to `N#Cc1ccc(NC(=O)c2ccc(C(=O)NCCCCN3CCC(c4ccc5c(c4OCCOC4CCCCO4)CCCC5)CC3)cc2)cc1` (centres undefined), for which the inhibition worked out at 0.68% in assay [1], 2.54% in assay [2] and 0.27% in assay [3].

For `COC(=O)c1cccc(CNCc2ccc(-c3cccc(-c4nc5ccccc5[nH]4)c3)cc2)c1`, the inhibition is -2.56% in assay [1], -1.88% in assay [2] and 0% in assay [3].

For `Cc1cc(N[C@@H](Cc2ccccc2)C(=O)NCCOc2ccccc2)nc(Nc2ccccc2)n1`, the inhibition was found to be 6.08% in assay [1], 6.54% in assay [2] and 2.62% in assay [3].

Take `O=C(NC1CCN(c2ccc(F)cc2[N+](=O)[O-])CC1)c1cccs1`: the inhibition in assay [1] was 4.31%; in assay [2], 3.82%; in assay [3], 2.71%.

As for `CCc1ccccc1OCCCON1C(=N)N=C(N)NC1(C)C`, the inhibition in assay [1] came to 28.6%; in assay [2], 37.9%; in assay [3], 29.2%.

Regarding `O=C(/C=C/c1ccc(Cl)c(Cl)c1)NCCCCCN1CCCN(C(=O)Nc2ccc(Cl)c(C(F)(F)F)c2)CC1`, the inhibition in assay [1] is -0.86%; in assay [2], -0.33%; in assay [3] it was -2.37%.

On to `CCCC(C)Nc1nc(C)cc(N[C@@H](Cc2ccccc2)C(=O)NCc2cccc(F)c2)n1` (some centres undefined), for which the inhibition stood at 4.14% in assay [1], 4.96% in assay [2] and 2.68% in assay [3].

With `O=C(/C=C/c1ccccc1Cl)Nc1ccc(Br)c(OCCN2CCC(O)(c3ccccc3)CC2)c1`, the inhibition is 2.66% in assay [1], 0.95% in assay [2] and -0.34% in assay [3].

Take `COc1ccc(-c2ccc(NC(=O)c3cccc(Cl)c3)cc2)cc1CN(C)CCN(C)C`: the inhibition in assay [1] came to 15.6%; in assay [2], 14.4%; in assay [3], 4.62%.

For the compound `CN(C)CCOc1ccnc2ccc(NC(=O)Cc3ccc(-c4ccncc4)c4ccccc34)cc12`, the inhibition in assay [1] is 1.07%; in assay [2] it was -0.32%; in assay [3], 7.74%.

As to `Cc1cc(NCCC(=O)NCCOc2ccccc2)nc(Nc2ccccc2)n1`, the inhibition in assay [1] was found to be 5.24%; in assay [2] it was 4.64%; in assay [3], 0.05%.

In the case of `COc1ccc(CN2C(=S)N(Cc3ccccc3)C(=O)C2CC(=O)Nc2ccccc2)cc1OC` (centres undefined), the inhibition in assay [1] was 0.79%; in assay [2], -0.87%; in assay [3], -2.09%.

In the case of `CC(C)(C)c1ccc(S(=O)(=O)Nc2ccccc2N2CCOCC2)cc1`, the inhibition in assay [1] is 6.54%; in assay [2] it was 4.11%; in assay [3], 0.2%.

The record behind these values is ChEMBL document CHEMBL3433997, “St. Jude Leishmania screening dataset” (2016).
